BAZ2B block: BAZ2B (human) inhibition | AID 504333 | Potency, µM (series often up to 114 µM), for the others: at the top dose activity change, negative = inhibition, usual class: inhibitors | 360,000 compounds, 4.4% hits | AlphaScreen BAZ2B-H3K14Ac peptide displacement | Q9UIF8; further: on the % scale 0 is the no-effect control and ±100 the full control effect; nearly all actives have a fitted effect of over 60% in size
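AlphaScreen displacement: compounds (up to 110uM) incubated 30 min at room temperature with a preformed 50 nM BAZ2B/50 nM biotinylated H3K14Ac peptide complex in PBS pH 7.4 with Tween-20. Donor and acceptor beads at 10 ug/mL final added, 20 min light-protected before reading.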
HP1b binding inh: inhibitors of HP1-beta chromodomain binding to methylated histone tails. AID 540317. P83916. 390,000 compounds, 0.56% hits. Potency, µM (doses to about 114 µM), inactives show at the highest dose activity change, negative = inhibition, usual class: inhibitors. AlphaScreen HP1-beta / biotin-H3K9me3 peptide binding; further: nearly all actives have a fitted effect of over 70% in size
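AlphaScreen: HP1-beta (50 nM) preformed 30 min with biotin-H3(1-18)K9me3 peptide (50 nM) in PBS pH 7.4, 0.01% Tween-20. Compound added for 30 min at RT, then streptavidin donor/nickel chelate acceptor beads (10 ug/mL) for 30 min.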
L3MBTL1 inh: inhibitors of human L3MBTL1 | Potency, µM (series often up to 57.1 µM), for inactives: at the highest dose activity, negative = inhibition, hits mostly inhibitors | 230,000 compounds, 0.66% hits | AlphaScreen L3MBTL1–H3K9me1 peptide binding | AID 485360; further: on the % scale 0 is the no-effect control and ±100 the full control effect; nearly all actives have a fitted effect of over 60% in size
Target sequence (Q9Y468 whole entry, looked up): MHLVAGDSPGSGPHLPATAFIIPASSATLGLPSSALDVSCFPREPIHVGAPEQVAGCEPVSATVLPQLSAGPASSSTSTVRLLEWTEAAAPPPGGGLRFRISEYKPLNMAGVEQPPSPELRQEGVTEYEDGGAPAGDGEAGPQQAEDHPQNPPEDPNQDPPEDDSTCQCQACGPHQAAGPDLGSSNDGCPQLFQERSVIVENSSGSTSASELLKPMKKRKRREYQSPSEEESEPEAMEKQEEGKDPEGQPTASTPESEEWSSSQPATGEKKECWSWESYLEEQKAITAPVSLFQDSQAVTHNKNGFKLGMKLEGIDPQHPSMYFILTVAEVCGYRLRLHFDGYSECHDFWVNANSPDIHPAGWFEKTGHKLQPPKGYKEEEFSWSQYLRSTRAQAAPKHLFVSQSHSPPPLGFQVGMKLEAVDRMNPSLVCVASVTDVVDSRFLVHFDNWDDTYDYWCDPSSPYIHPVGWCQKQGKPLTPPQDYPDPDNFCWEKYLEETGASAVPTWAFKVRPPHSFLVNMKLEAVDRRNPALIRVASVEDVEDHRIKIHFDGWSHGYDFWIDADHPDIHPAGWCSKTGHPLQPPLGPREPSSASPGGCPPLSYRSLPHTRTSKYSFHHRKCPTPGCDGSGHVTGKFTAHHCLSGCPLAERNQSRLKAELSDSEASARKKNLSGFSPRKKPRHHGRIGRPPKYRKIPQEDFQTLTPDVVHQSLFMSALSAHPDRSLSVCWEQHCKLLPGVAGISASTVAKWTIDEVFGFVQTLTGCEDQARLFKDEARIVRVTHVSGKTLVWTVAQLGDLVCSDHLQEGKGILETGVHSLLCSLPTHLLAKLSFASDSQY
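First, the protein-peptide complex forms for 30 min at room temperature (L3MBTL1 50 nM, biotinylated H3K9me1 peptide 75 nM). Next, compounds are pin-transferred and incubated 30 min. Finally, AlphaScreen beads are added and read after 30 min.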
G9a block: blocks human histone lysine methyltransferase G9a. G9a H3K9 monomethylation, AlphaScreen, 2 h. Potency, µM (highest dose often 102 µM), for the others: at the highest dose activity, negative = inhibition, usual class: inhibitors. Q96KQ7. 350,000 compounds, 8.8% hits; further: on the % scale 0 is the no-effect control and ±100 the full control effect; nearly all actives have a fitted effect of over 75% in size
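G9a (20 nM) was preincubated 15 min with compound, then reacted 2 h at room temperature with 500 nM biotin-H3K9 peptide and 20 µM SAM. Monomethyl-H3K9 detected by AlphaScreen using anti-H3K9me1 antibody.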
JMJD2A Tudor inh: blocks the human JMJD2A Tudor domain | O75164 | AlphaScreen JMJD2A-Tudor / H3K4me3 peptide binding | Potency, µM (series often up to 114 µM), for the others: at the top dose activity change, negative = inhibition, usual class: inhibitors | 390,000 compounds, 4.4% hits; further: on the % scale 0 is the no-effect control and ±100 the full control effect; nearly all actives have a fitted effect of over 50% in size
Sfp PPTase inh: inhibitors of Bacillus subtilis Sfp phosphopantetheinyl transferase; Q9F4F7; AID 1490; Biochemical Sfp PPTase activity, qHTS; 310,000 compounds, 3.5% hits; Potency, µM, without a hit: largest response in the series, negative = inhibition, usual class: inhibitors;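 further: the enzyme is Sfp with the accession as filed and its product quenches rhodamine fluorescence; 0% = enzyme reaction without inhibitor and -100% = no enzyme wells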
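After 15 min at room temperature with compound, 15 nM Sfp received 5 uM rhodamine-CoA plus 12.5 uM BHQ-2-ybbR (50 mM Hepes pH 7.6, 10 mM MgCl2). Rate came from the fluorescence difference over 30 min, ex 525/em 598 nm.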
* marks the source's active call; other numbers are inactive results; ? = inconclusive; · = no result given; ! = a repeat was not active; [ ] = dose if it differs, or a comment. The list is not random: actives were taken first. Their share in the collection is about 12%. The call rests on the fitted dose curve; in most records, active means well fitted curve in the direction sought with a large enough effect; inconclusive means small, poorly fitted or top-dose-only effect, or another doubt; inactive means no such curve, though single readings can be large; an effect the other way counts as inactive or inconclusive. Potency means the concentration at half of the fitted maximal effect.

SMILES	BAZ2B block	HP1b binding inh	L3MBTL1 inh	G9a block	JMJD2A Tudor inh	Sfp PPTase inh
CCN(CC)CCNC(=O)c1ccc2c(c1)NC(=O)c1ccccc1S2	5%	24%	·	45µM*	-7%	7%
O=C(CCS(=O)(=O)c1cccc2nonc12)NC1CCCCCC1	2%	16%	·	-8%[2.33 µM]	-22%	0%
CC1(c2ccc(Cl)cc2)NC(=S)N2C1NC(=S)N2c1ccccc1 (stereo unspecified)	50µM*	27%	·	-113%[59 µM]	-30%	-10%
COc1ccc(S(=O)(=O)NCC(c2ccc(N(C)C)cc2)N2CCc3ccccc32)cc1 (stereo unspecified)	?	?	·	13µM*	22µM*	·
COC(=O)c1ccc2nc(NC(=O)CSCC(=O)OCC(=O)c3ccccc3)sc2c1	-8%	30%	1%	7.9µM*	?	-14%
CCOc1ccc(S(=O)(=O)NC(Cc2cnc[nH]2)C(=O)O)cc1 (stereo unspecified)	-14%	-5%	-25%	50µM*	16µM*	6%
COc1ccc2c(c1)NC(c1ccc(N(C)C)cc1)c1cccn1-2 (stereo unspecified)	-3%	102%	1%	79µM*	21%	?
CC(C)(C)c1cccc(Oc2nn[nH]n2)c1	-3%	31%	6%	79µM*	-16%	9%
CC(C)(C)c1ccc(OCCCN2CCCC2)cc1	?	?	-3%	0%	22µM*	-13%
CC(C)CCNC(=O)CC1Nc2c3ccccc3nc(=S)n2C1=O (stereo unspecified)	-31%	38%	·	56µM*	11%	-16%
COc1cccc(OCC(O)CN2CCN(CCN3C(=O)c4cccc5cccc(c45)C3=O)CC2)c1 (stereo unspecified)	-38%	1%	-9%	50µM*	?	10%
CCOC(=O)N1CCN(c2c(NCCCN(CC)CC)c(=O)c2=O)CC1	-35%	-3%	·	69%[12.7 µM]	-18%	14%
O=C(COC(=O)Cc1c(Cl)cccc1Cl)Nc1ccc2[nH]c(=O)[nH]c2c1	-1%	16%	6%	50µM*	-14%	·
O=C(NCc1ccncc1)C(=O)C1C(=O)Nc2ccccc21 (stereo unspecified)	?	-4%	22%	-48%	?	7%
O=C(CN1C(=O)N/C(=C\c2cccn2-c2cccc(C(=O)O)c2)C1=O)Nc1ccccc1F	·	·	·	·	-18%	·
CCOCCCn1c(=N)c(C(=O)NC2CCCC2)cc2c(=O)n3cccc(C)c3nc21	0%	10%	·	6%[59 µM]	-18%	·
COc1ccc(CN2CCNC(=O)C2CC(=O)NCCc2nc(C)c(C)s2)cc1C (stereo unspecified)	-30%	5%	·	45µM*	?	-13%
Cc1ccc2cc(C(c3nnnn3C(C)(C)C)N3CCCCCC3)c(=O)[nH]c2c1 (stereo unspecified)	-25%	23%	0%	7.9µM*	-13%	?
Cc1cc(OCC(=O)Nc2ccc(C(=O)OC3CCCCC3)cc2)cc(C)c1Cl	5%	26%	·	15%[59 µM]	-6%	·
Cn1cc(-c2nc3cnc(N4CCOCC4)nc3n(CCC#N)c2=O)c2ccccc21	·	·	·	2%[0.501 µM]	·	32%
CCCCn1c(=S)[nH]c2ccc(N3CCOCC3)cc2c1=O	-17%	·	11%	20µM*	·	?
CC(=O)n1c2c(c3ccccc31)OC(N)=C(C#N)C2c1ccc(C(C)C)cc1 (stereo unspecified)	-39%[57.1 µM]	10%	-5%	?	-35%	-1%
CCCOc1ccc(-c2nc(C#N)c(NCC3CCCO3)o2)cc1 (stereo unspecified)	50µM*	-29%	·	71µM*	?	-10%
Cc1ccc2sc(NNC(=O)c3cc(-c4cccs4)nc4ccccc34)nc2c1C	5%	·	-9%	32µM*	·	-19%
CCN(c1ccccc1)c1ncnc2c1cnn2-c1ccc(OC)cc1	27%	23%	·	13%[59 µM]	5%	·
SMILES	BAZ2B block	HP1b binding inh	L3MBTL1 inh	G9a block	JMJD2A Tudor inh	Sfp PPTase inh
CCOc1ccccc1NC(=O)n1ncc2cc(Cl)ccc21	-9%	22%	·	-25%[59 µM]	-13%	·
Fc1cccc(CSc2nnc3c(n2)[nH]c2ccccc23)c1	-10%	36%	·	24%[59 µM]	-14%	17%
O=C1C(Cl)=C(N2CCCCC2)C(=O)C(Cl)=C1c1cnc(N2CCCCC2)s1	45µM*	?	18µM*	2.2µM*	8.9µM*	18µM*
CCOc1cccc(C(=O)NC(=S)Nc2cccc(NC(=O)c3ccccc3Cl)c2)c1	79µM*	6%	-3%	-47%[59 µM]	-8%	14%
CCOc1ccccc1CNC(=O)c1ccc2c(c1)nc1n2CCCCC1	0%	34%[57 µM]	·	5%[59 µM]	-2%	·
CCN1CCN(Cc2ccc(OC)c(OCc3ccccc3)c2)CC1	-38%	8%	·	?	-19%	2%
COc1ccc(C(=S)N2CCOCC2)cc1OC(=O)c1ccccc1	-38%	?	·	10µM*	-35%	56µM*
Cc1ccc(N2CC(C(=O)Nc3ccccc3C(=O)NC3CCCCC3)CC2=O)cc1C (stereo unspecified)	·	-11%	·	·	20µM*	·
Cc1ccc(NCc2ccc(Cl)nc2)c(NCc2ccc(Cl)nc2)c1	35µM*	-1%	·	35µM*	-32%	7%
O=C(O)c1ccc(/C=N/N2CCN(Cc3cccc4ccccc34)CC2)cc1	-33%	-13%	·	45µM*	-35%	10%
Cn1c(=O)n(-c2cccc(Cl)c2)c(=O)n1C	4%	34%	-8%	7%[59 µM]	-8%	15%
Cc1c(C(=O)N(C)C)sc2c1c(=O)n(-c1ccc(Cl)cc1)c(=O)n2CC(=O)C(C)(C)C	-1%	16%	·	8%[59 µM]	-22%	·
CC(C)=NNC(=O)CN1C(=O)NC2NC(=O)NC21 (stereo unspecified)	5%	16%	2%	79µM*	-6%	-5%
COc1ccccc1-n1c(=O)c2c3c(sc2n(C)c1=O)CN(C(C)=O)CC3	2%	37%	·	-4%[59 µM]	-3%	·
O=C(O)c1ccccc1-c1ncc(-c2ccccc2)o1	·	10%	·	·	-7%	·
CCN1CCCc2cc(CN(CCN3CCOCC3)C(=S)Nc3cccc(Cl)c3)ccc21	7.1µM*	?	·	?	11µM*	14%
Cn1cc(C(=O)NCCc2ccc(Cl)cc2)c(=O)c2cc(S(=O)(=O)N3CCCCC3)ccc21	·	18%	·	8%[59 µM]	-9%	·
COc1ccc(C2CC(=O)c3cc(-c4nc(-c5cccc([N+](=O)[O-])c5)cs4)c(=O)n(-c4ccc(C)c(C)c4)c3C2)cc1 (stereo unspecified)	-39%	37%	·	11µM*	-22%	·
COc1ccc(OC)c(Nc2nc(N(C)c3ccccc3)nc(N)c2[N+](=O)[O-])c1	?	-17%	·	35µM*	?	-6%

Assay outcomes deposited in PubChem BioAssay by National Center for Advancing Translational Sciences (NCATS).
